This passage reports outcome results from PubChem BioAssay (NCATS).

Results filed as inconclusive are left out. Calls of active or inactive are those of the source. Calls come from the whole dose curve; as a rule, active = well fitted curve in the direction sought with a large enough effect; inconclusive = small, poorly fitted or top-dose-only effect, or another doubt; inactive = no such curve, though single readings can be large or run the other way.

The nature of the experiment: KB-8-5-11 P-gp reporter qHTS against the NCATS DSHEA and TCM libraries (AID 1919977). The conditions noted are these: KB-8-5-11 cells; series mostly up to 26.1 µM. The text has this:
Assay Development and Screening Technology Laboratory (ADST)
National Center for Advancing Translational Sciences (NCATS), Rockville, MD
National Institute of Health (NIH), Bethesda, Maryland
Dietary Supplements and Natural Products have minor oversight of their safety and efficacy. We assembled a collection of Dietary Supplements and Natural Products (DSNP) as well as Traditional Chinese Medicinal (TCM) Plant extracts, which were screened against an in vitro panel of assays, including a liver cytochrome p450 enzyme panel, CAR/PXR signaling pathways, and P-gp transporter assays, to assess their activity. This pipeline facilitated the interrogation of Natural Product-Drug Interaction (NaPDI) through prominent metabolizing pathways. In addition, we compared the activity profiles of the DSNP/TCM substances with those of an approved drug collection. Many of the approved drugs have well-annotated mechanisms of action (MOA) while the MOAs for most of the DSNP and TCM samples remain unknown. Based on the premise that compounds with similar activity profiles tend to share similar targets or MOA, we clustered the library activity profiles to identify overlap with the NCATS Pharmaceutical Collection to predict the MOAs of the DSNP/TCM substances. Overall, we highlight four significant bioactivity profiles (measured by p-values) as examples of this prediction. To assess broad cytotoxicity, we employed screening against a HepG2 cell line. In addition, transporter-mediated drug interactions are utilized in the characterization of DDIs using a P-glycoprotein (P-gp) assays. To profile potential P-gp activity, a differential cell viability was measured against two cell lines: a parental KB-3-1 human cervical adenocarcinoma cell line and the drug-resistant subline KB-8-5-11 that overexpresses P-gp.
To this end, we profiled both collections for potential CAR and/or PXR activity, employing a previously published 1536-well qHTS assay.
[1] Lee TD, et al. A High-Throughput Screen of a Library of Therapeutics Identifies Cytotoxic Substrates of P-glycoprotein. Mol Pharmacol. Nov 2019;96(5):629-640. doi:10.1124/mol.119.115964
PROTOCOL TABLE (as described by Inglese J, Shamu CE and Guy RK. 2007)
SEQUENCE No. (e.g., 1, 2, 3, etc.); PARAMETER (e.g., Cells, Incubation, Reagent, etc.); VALUE; DESCRIPTION.
1; Cells; 5 uL; KB-8-5-11 cells, white solid-bottom tissue treated Greiner plate.
2; Incubation; 4 hrs; 37C, 95% humidity, 5% CO2.
3; Compounds and control; 23 nL; Kalypsis pin tool (Wako USA) equipped with a 1536-well pin head to transfer to the assay plates.
4; Incubation; 72 hrs; 37C, 95% humidity, 5% CO2.
5; Reagent; 2.5 uL; CellTiter-Glo.
6; Centrifuge; 1000 RPM; 15 seconds.
7; Incubation; 30 min; room temperature.
8; Read; Luminescence; ViewLux plate reader.
NOTES (numbers refer to Sequence numbers above)
1. P-gp-overexpressing subline KB-8-5-11 were maintained in DMEM (Thermofisher catalog #11965) with 10% FBS and 1% penicillin/streptomycin at 37C in 5% CO2. For KB-8-5-11 cells, colchicine was added to the medium at a concentration of 100 ng/ml (after initial cell attachment). For the screen, assay medium was identical to culture medium except for KB-8-5-11, where colchicine was excluded from the medium. Briefly, 5 uL of cells at 1 x 10^5 cells/mL (500 cells/well) were dispensed into a 1536-well white solid-bottom tissue treated plate (Greiner Bio-One) using a Multidrop Combi dispenser.
2. Plates were incubated at 37C, 95% humidity, 5% CO2 for ~4 hours to allow for cell attachment.
3. Compounds and intraplate control (Bortezomib; final concentration range 228 pM - 7.5 uM) were transferred (16 nL) via pintool (Wako Automation), for a final concentration of 15.6 nM - 30.0 uM (most substances).
4. Plates were incubated for ~72 hours at 37C, 95% humidity, 5% CO2.
5. Plates were then dispensed with 2.5 uL of CellTiter-Glo.
6. The assay plates were centrifuged for 15 seconds at 1,000 RPM's.
7. The plates were incubated for 30-minute at room temperature.
8. […]
A general note: In qHTS, concentration-response curves come from the screen itself.
For `Nc1nc2ncc(CNc3ccc(C(=O)N[C@@H](CCC(=O)O)C(=O)O)cc3)nc2c(=O)[nH]1`, the call was inactive.
For `O=C1O[C@H]([C@@H](O)CO)C(O)=C1O` the value was “inactive”.
The result for `O=c1ccc2ccccc2o1` reads “inactive”; that for `O=C(/C=C/c1ccc(O)c(O)c1)O[C@@H]1C[C@@](OC(=O)/C=C/c2ccc(O)c(O)c2)(C(=O)O)C[C@@H](O)[C@@H]1O`, “inactive”.
`C[C@]12CC[C@H](O)CC1=CC[C@@H]1[C@@H]2CC[C@]2(C)C(=O)CC[C@@H]12`: the molecule was classed as inactive.
On to `COc1ccc2cc3[n+](cc2c1OC)CCc1cc2c(cc1-3)OCO2`, for which the result was inactive.
For `C/C=C/c1ccc(OC)cc1`, the result was inactive.
For `OC1C(O)C(O)C(O)C(O)C1O` (stereo unspecified), the molecule was classed as inactive.
As for `Cn1c(=O)c2c(ncn2C)n(C)c1=O`, the outcome was inactive.
The result for `NC(N)=NCCC[C@H](N)C(=O)O` reads “inactive”; that for `OC[C@H]1O[C@@H](OCCc2ccc(O)cc2)[C@H](O)[C@@H](O)[C@H]1O`, “inactive”.
